Assay outcomes from PubChem BioAssay.
The list is not random: actives were taken first. Their share in the collection is about 6.7%.
T cruzi growth-1: T. cruzi proliferation inhibition | T. cruzi beta-gal in NIH3T3, GalScreen luminescence, 90 h | inhibition, % at 8.34 µM | actives 5.9% (n = 77,000) | AID 624255;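 active = mean inhibition above about 93%, with at least 55% of replicates each passing it, limit read from the data, passing the limit was not always enough; inconclusive = only one of those two conditions holds; inactive = neither condition holds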
C diff HTS: blocks growth of Clostridium difficile | Clostridium difficile clinical isolate growth, OD600, 24 h; stronger effect = lower value | growth activity, negative = inhibition, % at 16 µg/mL (by protocol) | actives 0.25% (n = 86,000) | AID 1259249;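 active = mean growth activity at or below -80% and every replicate also at or below -80%; inconclusive = mean at or below -80% but some replicate above -80%; inactive = mean growth activity above -80%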;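 note: 0% = DMSO wells and -100% = levofloxacin 16 µg/mL wells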
Pf Dd2 growth: P. falciparum Dd2 growth inhibition; activity change, % at 10 µM; SYBR Green, 72 h; stronger effect = lower value; actives 2.3% (n = 94,000); AID 1159554; in the data active = activity change below about -80%; inconclusive = no clear call, values can overlap the other calls
T cruzi growth-2: blocks T. cruzi growth in NIH3T3 host cells. shares compounds with T cruzi growth-1. T. cruzi beta-gal in NIH3T3, GalScreen luminescence, 90 h. inhibition, % at 8.35 µM. actives 72% (n = 5,600). AID 651739;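 active = mean replicate inhibition above about 95% and at least 55% of replicates individually reaching it, limit read from the data; inconclusive = only one of the two criteria is met; inactive = neither criterion is met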
T cruzi growth-3: blocks T. cruzi growth in NIH3T3 host cells; shares compounds with T cruzi growth-1; T. cruzi beta-gal in NIH3T3, GalScreen luminescence, 90 h; inhibition, % at 2.09 µM; actives 21% (n = 5,600);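 active = mean inhibition above about 95%, with at least 55% of replicates also reaching it, limit read from the data; inconclusive = meets just one of the two conditions; inactive = meets neither condition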;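 note: plate controls were neutral control median for no effect and positive control median for full effect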
3T3 cytotox: NIH/3T3 (mouse) viability loss; NIH/3T3 viability, CellTiter-Glo ATP luminescence, 90 h; cytotoxicity (signal decrease), % at 8.35 µM; actives 14% (n = 5,600); AID 651742; shares compounds with T cruzi growth-1;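 active = mean signal decrease across replicates above about 35% based on untreated-well scatter, with enough replicates individually passing, limit read from the data; inconclusive = no rule stated though some were filed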;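 note: 0% = median of neutral control wells and 100% = median of positive control wells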
3T3 cytotox 2: cytotoxicity in mouse NIH/3T3 fibroblasts. NIH/3T3 viability, CellTiter-Glo ATP luminescence, 90 h. actives 56% (n = 5,600). inhibition, % at 24.9 µM. shares compounds with T cruzi growth-1;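 active = mean loss of cell viability signal at or above a set limit, and enough replicates individually reaching it; inconclusive = meets only the mean limit or only the replicate share; inactive = meets neither condition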;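 note: 0% = median of neutral control wells and 100% = median of positive control wells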
An asterisk follows results filed as active; ? = inconclusive; . = no result shown.

SMILES	T cruzi growth-1	C diff HTS	Pf Dd2 growth	T cruzi growth-2	T cruzi growth-3	3T3 cytotox	3T3 cytotox 2
C[C@H](CO)N1C[C@H](C)[C@H](CN(C)C(=O)Nc2ccc(C(F)(F)F)cc2)Oc2cc(-c3ccncc3)ccc2S1(=O)=O	74.5	10.9	-35.9	.	.	.	.
C[C@@H]1CN([C@H](C)CO)C(=O)Cc2cc(NC(=O)Nc3ccc4c(c3)OCO4)ccc2O[C@H]1CN(C)CC1CC1	8.2	-0.1	23.0	.	.	.	.
CCC(=O)N(C)C[C@@H]1Oc2cc(-c3ccccc3C)ccc2S(=O)(=O)N([C@H](C)CO)C[C@H]1C	-4.3	4.5	-10.6	.	.	.	.
C[C@@H]1CN([C@@H](C)CO)C(=O)c2cc(NS(=O)(=O)c3cccs3)ccc2O[C@@H](C)CCCCO[C@@H]1CN(C)C(=O)Nc1ccccc1	15.7	-3.0	.	.	.	.	.
C/C=C/c1ccc2c(c1)O[C@@H](CN(C)C(=O)C1CC1)[C@H](C)CN([C@H](C)CO)S2(=O)=O	-121.1	-2.5	7.0	.	.	.	.
C[C@H](CO)N1C[C@H](C)[C@@H](CN(C)C(=O)Nc2ccc(F)cc2)Oc2cc(-c3ccc(F)cc3)ccc2S1(=O)=O	117.8*	.	-40.0	96.4*	46.2	44.2*	45.5*
CNC(=O)C[C@@H]1CC[C@@H]2[C@@H](COc3ccc(NC(=O)Nc4cccc(C)c4)cc3C(=O)N2C)O1	22.3	-5.3	-45.4	.	.	.	.
C[C@@H]1CN([C@@H](C)CO)C(=O)c2cc(NS(=O)(=O)c3ccc(Cl)cc3)ccc2O[C@@H](C)CCCCO[C@H]1CN(C)Cc1ccccc1	108.7*	2.4	-38.5	109.0*	107.0*	17.0	88.0*
CCC(=O)N1CC[C@@H]2[C@H]1c1cc(-c3ccccc3)ccc1N[C@@H]2CO	43.5	-20.1	31.0	.	.	.	.
COCC(=O)N1CCCCN2[C@H](CO)[C@H](c3ccc(-c4ccc(F)cc4)cc3)[C@@H]2C1	46.4	-4.0	27.0	.	.	.	.
C[C@@H]1CN([C@H](C)CO)S(=O)(=O)c2ccc(C#CCN(C)C)cc2O[C@@H]1CN(C)Cc1ccccn1	75.4	-5.1	-18.2	.	.	.	.
CC=Cc1ccc2n(c1=O)C[C@H]1[C@H](CO)[C@@H](C(=O)NCc3ccccc3F)N(S(C)(=O)=O)[C@@H]21 (mixture of isomers)	47.0	-2.4	6.5	.	.	.	.
Cc1noc(C)c1S(=O)(=O)Nc1ccc2c(c1)C(=O)N([C@@H](C)CO)C[C@@H](C)[C@@H](CN(C)Cc1ccc(C(F)(F)F)cc1)OCCCC[C@H](C)O2	102.8*	.	-48.0	88.6	110.4*	0.0	60.3*
O=S(=O)(c1ccc(F)cc1)N1CC[C@H]2[C@H](CO)Nc3ccc(-c4ccccc4F)cc3[C@H]21	25.6	-19.9	-27.7	.	.	.	.
COc1cccc(-c2ccc3c(c2)O[C@H](CN(C)C(=O)C2CC2)[C@@H](C)CN([C@@H](C)CO)S3(=O)=O)c1	81.1	.	-33.2	.	.	.	.
O=C(Nc1cccc(F)c1)N1CCCCN2[C@H](C1)[C@H](c1ccc(-c3ccncc3)cc1)[C@@H]2CO	76.4	-0.7	-19.7	.	.	.	.
N#Cc1cccc(-c2ccc3c(c2)[C@@H]2[C@@H](CCN2C(=O)c2ccc4c(c2)OCO4)[C@@H](CO)N3)c1	88.0	-10.1	-13.9	.	.	.	.
COc1ccc(NC(=O)N2CCCCN3[C@@H](CO)[C@H](c4ccc(-c5ccccc5C)cc4)[C@@H]3C2)cc1	102.3*	5.2	1.7	101.2*	65.6	24.9	103.7*
O=C(C[C@H]1C[C@@H]2c3cc(NC(=O)CC4CC4)ccc3O[C@@H]2[C@H](CO)O1)NCc1ccc(-c2ccccc2)cc1	103.7*	0.1	-18.6	111.7*	56.1	10.6	-2.5
Cc1ccc(S(=O)(=O)N2CC[C@@H]3[C@H](CO)Nc4ccc(-c5ccccc5F)cc4[C@@H]32)cc1	111.9*	-5.6	-55.3	101.7*	110.3*	40.4*	59.9*
OC[C@H]1[C@H](c2ccc(-c3ccc(F)cc3)cc2)[C@H]2CN(Cc3cccnc3)CCCCN21	89.2	-2.3	11.8	.	.	.	.
CC(C)C#Cc1ccc([C@H]2[C@H](C#N)N(C(=O)c3ccccn3)[C@H]2CO)cc1	81.0	-5.2	-2.7	.	.	.	.
CCc1csc(N2[C@H](C#N)[C@H](c3ccc(C#Cc4ccc(F)cc4)cc3)[C@H]2CO)n1	93.5	17.7	-50.6	.	.	.	.
C[C@@H]1CCCCO[C@H](CN(C)C(=O)C2CCCCC2)[C@H](C)CN([C@@H](C)CO)C(=O)c2cc(NC(=O)Nc3cccc4ccccc34)ccc2O1	?	-6.4	-48.4	105.2*	79.6	10.8	22.4
OC[C@H]1[C@@H](c2ccc(C#Cc3ccccc3F)cc2)[C@@H]2CN(Cc3cncnc3)CCCCN12	96.1*	-0.9	-56.2	103.6*	51.8	47.4*	104.1*
SMILES	T cruzi growth-1	C diff HTS	Pf Dd2 growth	T cruzi growth-2	T cruzi growth-3	3T3 cytotox	3T3 cytotox 2
Cc1ccc(S(=O)(=O)Nc2ccc3c(c2)C(=O)N([C@H](C)CO)C[C@@H](C)[C@H](CN(C)Cc2ccc4c(c2)OCO4)OCCCC[C@@H](C)O3)cc1	101.7*	5.5	-50.2	108.5*	89.5	29.3	81.5*
OC[C@@H]1Nc2ccc(C#Cc3ccc(F)cc3)cc2[C@H]2[C@@H]1CCN2Cc1nccs1	104.1*	.	-29.6	98.4*	105.3*	36.8*	104.6*
CC(C)CC#Cc1ccc2c(c1)O[C@H](CN(C)CC1CCOCC1)[C@H](C)CN([C@H](C)CO)S2(=O)=O	?	4.6	-19.1	108.1*	85.3	21.8	104.9*
O=C(Nc1ccc(Cl)cc1)N1C[C@H]2[C@@H](c3ccccc31)[C@H](CO)N2CC1CCCCC1	81.0	38.8	-37.0	.	.	.	.
CC(=O)N(C)C[C@H]1Oc2cc(C#CC3CCCC3)ccc2S(=O)(=O)N([C@H](C)CO)C[C@H]1C	101.8*	-4.7	-20.6	96.1*	84.4	-1.9	62.0*
C[C@@H]1CN([C@H](C)CO)S(=O)(=O)c2ccc(C#CC3CC3)cc2O[C@H]1CN(C)Cc1ccccc1	126.8*	5.6	-52.4	95.2*	50.6	?	104.6*
CCc1csc(N2[C@H](CO)[C@H](c3ccc(-c4cccc(F)c4)cc3)[C@@H]2C#N)n1	73.4	9.6	23.0	.	.	.	.
Cc1ccc(S(=O)(=O)Nc2ccc3c(c2)CC(=O)N([C@H](C)CO)C[C@@H](C)[C@H](CN(C)C(=O)Nc2cccc4ccccc24)O3)cc1	17.9	5.6	-12.4	.	.	.	.
C[C@@H]1CCCCO[C@H](CN(C)C(=O)C2CCCCC2)[C@H](C)CN([C@@H](C)CO)C(=O)c2cc(NC(=O)CCCCCC(=O)Nc3ccccc3N)ccc2O1	102.3	0.5	-73.5	.	.	.	.
COc1ccc2c3c(n(C)c2c1)[C@H](CO)N(CC1CC1)CC31CCN(C(=O)CN2CCOCC2)CC1	.	1.9	-29.7	.	.	.	.
Cc1ccccc1-c1ccc([C@H]2[C@@H](CO)N3CCCCN(C(=O)Nc4ccc(F)cc4)C[C@@H]23)cc1	104.1*	-0.1	12.5	106.8*	94.5	1.4	55.6*
CN1CCN(C(=O)C2=C[C@@H](c3ccc4c(c3)OCO4)C[C@@H](OCCCCO)O2)CC1	.	-4.3	.	.	.	.	.
COc1ccc(S(=O)(=O)N2CCCCN3[C@H](CO)[C@@H](c4ccc(C#CC5CC5)cc4)[C@@H]3C2)cc1	117.0*	-5.0	1.5	108.6*	87.6	18.7	55.3*
